In PubChem BioAssay AID2216 (Broad Institute, 2009):
Among all 300,000 compounds or so, about 3,300 (1.1%) were called active. Not shown: some 6% with an inconclusive outcome.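 The calls were made as follows: active = more than half of the replicate wells show a fall in the fluorescence ratio signal beyond about 16% (limit read from the data, passing the limit was not always enough); inconclusive = exactly half of the replicate wells pass the set limit; inactive = fewer than half of replicates pass the limit.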 The sample as a whole holds a higher share of actives than the screen did.

These compounds were tested on Ran GTPase (GTP-bound) - importin-beta complex (assay: disruptors of Ran-importin-beta complex formation – biochemical, FRET, CFP-Ran, YFP-importin-beta, homogeneous, primary screen (AID 2216;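 also: 0% = DMSO wells and 100% = Ran loaded with GDP instead of GTP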)). Conditions: cell-free CFP-Ran/YFP-importin-beta FRET ratio; stronger effect = higher value; concentration not given here.

SMILES | inhibition
CCn1c2ccccc2c2cc(NC(=O)COC(=O)c3ccccc3Br)ccc21 | -2.01% (inactive)
CC(=O)c1ccc(NC(=O)CSC(=S)N2CCCC2)cc1 | -0.968% (inactive)
O=C(NCc1ccc2c(c1)OCO2)c1c(O)nc2sccn2c1=O | -0.147% (inactive)
CCCC1OC23CCCCC2C(C#N)(C#N)C1(C#N)C(=N)O3 (configuration not stated) | 41.6% (active)
O=C(c1ccc(F)c(S(=O)(=O)N2CCOCC2)c1)N(CCc1ccccc1)Cc1ccccc1 | 7.49% (inactive)
CCN1N=C(c2ccccc2)CCC1=O | 2.2% (inactive)
COc1ccc(C(=O)N/N=c2\oc3ccccc3cc2C(N)=O)cc1 | 4.55% (inactive)
CCOCCCNc1c(CC)c(C)c(C#N)c2nc3ccccc3n12 | 10.7% (inactive)
Cn1nccc1CNC(=O)c1ccnn1C | -4.46% (inactive)
Cc1ccc(NC(=O)CN2CCc3ccccc3C2)cc1C | 6.66% (inactive)
COc1ccccc1OCC(=O)Nc1ccccc1C(=O)NC1CC1 | -1.85% (inactive)
O=C(COC(=O)c1ccc([N+](=O)[O-])cc1Cl)NC(=O)c1ccccc1 | -13.9% (inactive)
CC(C)(C)Oc1ccccc1Nc1nc(NCCO)nc(N2CCCC2)n1 | -2.11% (inactive)
CCOc1ccc(NC(=O)COc2ccc(C(=O)N3CCC(C(N)=O)CC3)cc2OC)cc1 | 1.65% (inactive)
CCOC(=O)c1c(-c2ccccc2)oc2ccc(OCC(N)=O)cc12 | 0.113% (inactive)
CCCc1cc(=O)oc2c(C)c(OCC(=O)N3CCC(C(=O)O)CC3)ccc12 | 0.461% (inactive)
CC(C)c1cc(NCc2ccccn2)n2c(nc3ccccc32)c1C#N | 51% (active)
COc1ccc(CCNC(=O)C(=O)NCC2CCNCC2)cc1OC | 4.38% (inactive)
CCOC(=O)C1(Cc2cccc(OC)c2)CCN(Cc2csc(C(C)=O)c2)CC1 | 33.4% (active)
Cc1ccc(S(=O)(=O)NCC(=O)N2CCN(c3ccccn3)CC2)cc1 | -4.7% (inactive)
CC(=O)Nc1cc2ccc(OC(C)=O)cc2oc1=O | 33.6% (active)
O=C(CN1CCOCC1)Nc1c(-c2ccccc2)c2cc(Br)ccc2[nH]c1=O | -3.33% (inactive)
O=S(=O)(Nc1ccc(O)c2ccccc12)c1ccc(OC(F)(F)F)cc1 | 2.4% (inactive)
COc1cc(/C=N\Nc2ccc([N+](=O)[O-])cn2)ccc1OCC(=O)O | 69.7% (active)

SMILES | inhibition
CCOC(=O)C1(Cc2cccc(OC)c2)CCN(C(C)COC)CC1 (configuration not stated) | 7.78% (inactive)
COc1cccc(/C=C2\C=C(c3ccc(C)cc3)OC2=O)c1OC(C)=O | 20.6% (active)
C/C=C/c1ccc(OCC(=O)OCC(=O)Nc2c(C)nn(-c3ccccc3)c2C)c(OC)c1 | 1.88% (inactive)
CCCNC(=O)CCn1cc(-c2ccc(OC)cc2)nc1CCN | -0.23% (inactive)
CCc1nnc(NS(=O)(=O)c2ccc(NC(=O)c3cccc(OC(F)(F)C(F)F)c3)cc2)s1 | -0.123% (inactive)
Fc1ccc(CNc2nc3ccccc3n3nnnc23)cc1 | 28.7% (active)
N#CC1=C(N)C(C#N)(C#N)[C@H](c2ccsc2)[C@H]2COCC=C12 | -27% (inactive)
Cc1sc(NC(=O)c2ccc3ncsc3c2)c(C(N)=O)c1C | 7.92% (inactive)
Cc1ccc(N2C(=O)C3CC3C2=O)cc1 (configuration not stated) | 1.85% (inactive)
Cc1nc(-c2ccccc2)sc1C1(C)CC(c2cccnc2)=NO1 (configuration not stated) | 4.13% (inactive)
CCN(CC)c1ccc2cc(C(=O)O)c(=O)oc2c1 | 153% (active)
CCCOc1ccc(Cn2ccnc2)cc1[N+](=O)[O-] | 22.9% (active)
CC1(C)CC(=O)C=C(Nc2ccccc2)C1 | 11.7% (inactive)
O=C(NCC1(N2CCCCC2)CCCCC1)c1ccc(NS(=O)(=O)c2ccc(F)cc2)cc1 | -1.33% (inactive)
O=C(CSC(=S)N1CCCCC1)c1c(F)cccc1F | 18.8% (active)
CC(Sc1nc(-c2ccccc2)cc(C(F)(F)F)n1)C(=O)Nc1ccc2c(c1)OCO2 (configuration not stated) | -1.24% (inactive)
COc1ccc2oc(C(=O)NCc3ccco3)c(C)c2c1 | -0.417% (inactive)
COc1ccc(N=Nc2ccc(O)c(P(=O)(c3ccccc3)c3ccccc3)c2)cc1 | -0.168% (inactive)
COCc1cc(=O)n2[nH]c(C)c(-c3ccccc3)c2n1 | 1.2% (inactive)
COc1ccc(C2CC(c3cccs3)=NN2C(=O)CSc2nncs2)cc1OC (configuration not stated) | -2.68% (inactive)
CCN(CC)c1nc(-c2ccccc2)cc(C(F)(F)F)c1C#N | 25.9% (active)
COc1ccc(/C=C(\C#N)C(=O)ONC2=NCCCCC2)cc1 | 2.96% (inactive)
CCOC(=O)c1cccc(NS(=O)(=O)c2c(C(=O)N3CCCCCC3)c(C)n(C)c2C)c1 | -0.759% (inactive)
CCN(CC)c1ccc2oc(=O)c(C)nc2c1 | -87.9% (inactive)

SMILES | inhibition
Cc1ccc(Cn2c(=N)c(S(=O)(=O)c3ccc(C)cc3)cc3c(=O)n4ccccc4nc32)cc1 | 1.91% (inactive)
CC(=O)Nc1ccc(NC(=O)CS(=O)(=O)c2cn(CC(=O)N3CCCCC3)c3ccccc23)cc1 | -0.901% (inactive)
CCCCNC(=O)CCNC(=O)c1ccc(C(C)(C)C)cc1 | 3.77% (inactive)
CCOC(=O)c1ccc(NC(=O)c2c(NCc3ccccc3)[nH]c(=O)[nH]c2=O)cc1 | -5.92% (inactive)
COc1ccc(NS(=O)(=O)c2ccc(C)c(C(=O)N(C)Cc3ccc(OC)cc3OC)c2)cc1 | -0.0635% (inactive)
Cc1ccc(-n2ncc3c(=O)n(-c4ccc(C)c(C)c4)c(-c4ccco4)nc32)cc1 | -0.295% (inactive)
Cc1cc(Nc2ccccc2)n(CCC#N)n1 | 64.2% (active)
Cc1ccccc1NC(=O)NNC(=O)OC(C)(C)C | 3.65% (inactive)
Cc1ccc(S(=O)(=O)n2cccc2CO)cc1 | -0.413% (inactive)
Cc1cccn2c(=O)c3cc(C(=O)NCC4CCCO4)c(=N)n(Cc4ccc(F)cc4)c3nc12 (configuration not stated) | 188% (active)
CN(C)CCCNC(=O)c1ccc2[nH]c3ccccc3c2c1 | -2.02% (inactive)
Cc1cccc(NC(=O)N2CCCCCC2)c1C | 2.28% (inactive)
COc1ccc(N=C(C)c2sc3ccccc3c2O)cc1 | 39.4% (active)
O=S(=O)(NC1CCCCC1N1CCCCC1)c1ccc(Cl)cc1 (configuration not stated) | 2.32% (inactive)
CCOC(=O)/C(C#N)=C/c1ccc(OCC(=O)Nc2ccccc2)c(OC)c1 | 1.23% (inactive)
C=CCSc1nnc2c(n1)-c1cccc3cccc-2c13 | 6.48% (inactive)
Cc1cc(NCc2ccco2)n2c(nc3ccccc32)c1C#N | 102% (active)
COc1ccc2cc(C(=O)C3CCCN(C(=O)c4sc(C)nc4C)C3)ccc2c1 (configuration not stated) | 0.445% (inactive)
Cc1ccc(NC(=O)COc2ccc(/C=C3/NC(=O)NC3=O)cc2)cc1 | -1.54% (inactive)
O=C(CSc1n[nH]c(-c2cccs2)n1)N1CCCCC1 | -0.392% (inactive)
COc1ccc(S(=O)(=O)NCCCc2ccccc2)cc1 | -4.52% (inactive)
N#C/C(=C\c1ccc(-c2cccc([N+](=O)[O-])c2)o1)C(=O)NCCN1CCOCC1 | 2.98% (inactive)
CCOc1ccc(CCNC(=O)COC(=O)c2c(OC)cccc2OC)cc1OCC | 1.08% (inactive)
N#C/C(=C\C1=C(N2CCOCC2)C(=C\c2ccccc2)/CC1)C(=O)Nc1ccccc1F | -3.91% (inactive)
